The text below walks through data of PubChem BioAssay.

The nature of assay [1]: small molecules captured by biotinylated probe aFSTL3 – biochemical, small-molecule microarray, fluorescence 635/667, stem cell growth factor project, primary screen (AID 1064).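 Note: measures binding of the biotinylated anti-FSTL3 antibody to printed compounds.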 The settings on record: higher = more signal.
The nature of assay [2]: binders from COS7 lysate, DM2A8 probe, primary screen, torsin A project, cell lysate, small-molecule microarray, fluorescence 635/667 (AID 1065). The following applies: higher = more signal, COS7 lysate expressing mutant human TOR1A.
Assay [3] can be described thus: small molecules captured by biotinylated probe aFGF2 – biochemical, small-molecule microarray, fluorescence 635/667, stem cell growth factor project, primary screen (AID 1067).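 Note: measures binding of biotinylated aFGF2 protein to printed compounds on slides; z-score merges feature fluorescence and signal-to-noise across triplicate slides.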 The following applies: higher = more signal.
Assay [4] can be described thus: small molecules captured by biotinylated probe aFGF10 – biochemical, small-molecule microarray, fluorescence 635/667, stem cell growth factor project, primary screen (AID 1071).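 Note: score merges 667 nm spot intensity and signal to noise from triplicate slides.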 The settings on record: higher = more signal.
Assay [5] addresses Neurogenic locus notch homolog protein 2 (Homo sapiens) (UniProt Q04721). Put plainly: small molecules binding Notch2 protein – biochemical, small-molecule microarray, 635 nm fluorescence, stem cell growth factors, primary screen (AID 1073). The settings on record: higher = more signal.
For assay [6], the target named is Pro-neuregulin-1, membrane-bound isoform (Homo sapiens) (UniProt Q02297). Put plainly: small molecules binding neuregulin-1 protein – biochemical, small-molecule microarray, fluorescence 635/667, psychiatric disease protein project, primary screen (AID 1075).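 Note: score combines 667 nm spot fluorescence with signal to noise.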 The settings on record: NRG1 binding, 635 nm fluorescence, higher = more signal.
Assay [7] concerns Neuregulin-1 EGF-like domain. Put plainly: small molecules binding NRG1 EGF domain – biochemical, small-molecule microarray, 635 nm fluorescence, primary screen (AID 1081).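 Note: binding of the protein to compounds printed on small-molecule microarray slides.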 The following applies: higher = more signal.
Assay [8] in a line: FRG1 expression reporter modulators in myotubes – cell-based, C2C12 myotubes, firefly/Renilla luciferase, luminescence, FRG1 inhibition for FSHD, primary screen (AID 1084). The following applies: FRG1 promoter luciferase, higher = more signal, called active from +8 up or from −8 down.
The nature of assay [9]: small molecules captured by biotinylated probe aFST – biochemical, small-molecule microarray, fluorescence 635/667, stem cell growth factor project, primary screen (AID 1086).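 Note: score merges 667 nm fluorescence with signal-to-noise of each printed compound spot.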 The settings on record: higher = more signal.
A short description of assay [10]: binders of probe aHhip on microarray, primary screen, stem cell growth factor project, biochemical, small-molecule microarray, fluorescence 635/667 (AID 1087).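 Note: score merges spot fluorescence at 667nm with spot signal to noise ratio.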 The following applies: higher = more signal.
The test system of assay [11] is PRMT1 (protein arginine N-methyltransferase 1). Put plainly: small molecules binding arginine methyltransferase PRMT1 – biochemical, small-molecule microarray, 635 nm fluorescence, primary screen (AID 1088).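 Note: binding of Prmt1 protein to compounds spotted on small-molecule microarray slides.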 The settings on record: higher = more signal.
Assay [12] is described as follows: growth effects on S. cerevisiae YJM789 – YJM789 clinical isolate, OD600, 24 h, basal, primary screen (AID 1089).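 Note: growth of clinical yeast isolate S. cerevisiae YJM 789 seeded 1000 cells per well; test concentration not given here.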 The settings on record: higher = more signal, called active from +8 up or from −8 down.
Assay [13] in a line: S. pombe growth modifiers, basal conditions – strain 972, OD600, 24 h, no modulator, primary screen (AID 1090).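 Note: basal condition with compound alone and no growth modifier present; test concentration not given here.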 The following applies: S. pombe 972 growth, higher = more signal, called active from +8 up or from −8 down.
A short description of assay [14]: budding yeast growth modifiers under rapamycin – strain BY4716, OD600, 96 h, primary screen (AID 1091). Note: test concentration not given here. The settings on record: S. cerevisiae BY4716 + rapamycin, higher = more signal, called active from +8 up or from −8 down.
The target in assay [15] is Torsin-1A-interacting protein 2 (Homo sapiens) (UniProt Q8NFQ8). Put plainly: small molecules binding lysate-expressed LULL1 – cell lysate, human LULL1 lysate, 635/667 nm fluorescence, primary screen (AID 1092).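 Note: probe is lysate of COS7 cells overexpressing human LULL1; score merges per-feature 667 nm fluorescence with signal-to-noise.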 The settings on record: small-molecule microarray, hLULL1 lysate binding, 635 nm fluorescence; higher = more signal.
A short description of assay [16]: optical density change of DRC41 E. coli – strain DRC41, OD650, 24 h, E. coli filamentation project, primary screen (AID 1093).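 Note: MC1000 strain lacking acrAB efflux and sulA so SOS filamentation is blocked; test concentration not given here.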 The settings on record: E. coli DRC41 growth, higher = more signal, called active from +8 up or from −8 down.
Assay [17] in a line: probe aLefty2 binding to arrayed compounds – biochemical, biotinylated probe, 635/667 nm fluorescence, primary screen (AID 1094).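 Note: score merges spot fluorescence near 667 nm with spot signal-to-noise ratio.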 The following applies: small-molecule microarray, higher = more signal.
For assay [18], the system named is Noggin (protein binding on small-molecule microarray). Put plainly: small molecules binding Noggin protein – biochemical, 635/667 nm fluorescence, primary screen (AID 1095).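 Note: score merges 667 nm feature fluorescence with signal to noise over triplicate slides.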 The settings on record: 635 nm fluorescence, higher = more signal.
In assay [19] the target is Neurogenic locus notch homolog protein 3 (Homo sapiens) (UniProt Q9UM47). Nature of the assay: small molecules binding NOTCH3 protein – biochemical, 635/667 nm fluorescence, primary screen (AID 1096). The following applies: small-molecule microarray, 635 nm fluorescence, higher = more signal.
The nature of assay [20]: probe aEGFR binding to arrayed compounds – biochemical, biotinylated probe, 635/667 nm fluorescence, primary screen (AID 1097).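 Note: probe is a biotinylated anti-EGFR antibody binding compounds printed on slides; score combines fluorescence near 667 nm and signal to noise of each spot.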 The following applies: small-molecule microarray, higher = more signal.

The source made the active and inactive calls.

Sequence of Neurogenic locus notch homolog protein 3 (Homo sapiens) (Q9UM47 whole entry, looked up): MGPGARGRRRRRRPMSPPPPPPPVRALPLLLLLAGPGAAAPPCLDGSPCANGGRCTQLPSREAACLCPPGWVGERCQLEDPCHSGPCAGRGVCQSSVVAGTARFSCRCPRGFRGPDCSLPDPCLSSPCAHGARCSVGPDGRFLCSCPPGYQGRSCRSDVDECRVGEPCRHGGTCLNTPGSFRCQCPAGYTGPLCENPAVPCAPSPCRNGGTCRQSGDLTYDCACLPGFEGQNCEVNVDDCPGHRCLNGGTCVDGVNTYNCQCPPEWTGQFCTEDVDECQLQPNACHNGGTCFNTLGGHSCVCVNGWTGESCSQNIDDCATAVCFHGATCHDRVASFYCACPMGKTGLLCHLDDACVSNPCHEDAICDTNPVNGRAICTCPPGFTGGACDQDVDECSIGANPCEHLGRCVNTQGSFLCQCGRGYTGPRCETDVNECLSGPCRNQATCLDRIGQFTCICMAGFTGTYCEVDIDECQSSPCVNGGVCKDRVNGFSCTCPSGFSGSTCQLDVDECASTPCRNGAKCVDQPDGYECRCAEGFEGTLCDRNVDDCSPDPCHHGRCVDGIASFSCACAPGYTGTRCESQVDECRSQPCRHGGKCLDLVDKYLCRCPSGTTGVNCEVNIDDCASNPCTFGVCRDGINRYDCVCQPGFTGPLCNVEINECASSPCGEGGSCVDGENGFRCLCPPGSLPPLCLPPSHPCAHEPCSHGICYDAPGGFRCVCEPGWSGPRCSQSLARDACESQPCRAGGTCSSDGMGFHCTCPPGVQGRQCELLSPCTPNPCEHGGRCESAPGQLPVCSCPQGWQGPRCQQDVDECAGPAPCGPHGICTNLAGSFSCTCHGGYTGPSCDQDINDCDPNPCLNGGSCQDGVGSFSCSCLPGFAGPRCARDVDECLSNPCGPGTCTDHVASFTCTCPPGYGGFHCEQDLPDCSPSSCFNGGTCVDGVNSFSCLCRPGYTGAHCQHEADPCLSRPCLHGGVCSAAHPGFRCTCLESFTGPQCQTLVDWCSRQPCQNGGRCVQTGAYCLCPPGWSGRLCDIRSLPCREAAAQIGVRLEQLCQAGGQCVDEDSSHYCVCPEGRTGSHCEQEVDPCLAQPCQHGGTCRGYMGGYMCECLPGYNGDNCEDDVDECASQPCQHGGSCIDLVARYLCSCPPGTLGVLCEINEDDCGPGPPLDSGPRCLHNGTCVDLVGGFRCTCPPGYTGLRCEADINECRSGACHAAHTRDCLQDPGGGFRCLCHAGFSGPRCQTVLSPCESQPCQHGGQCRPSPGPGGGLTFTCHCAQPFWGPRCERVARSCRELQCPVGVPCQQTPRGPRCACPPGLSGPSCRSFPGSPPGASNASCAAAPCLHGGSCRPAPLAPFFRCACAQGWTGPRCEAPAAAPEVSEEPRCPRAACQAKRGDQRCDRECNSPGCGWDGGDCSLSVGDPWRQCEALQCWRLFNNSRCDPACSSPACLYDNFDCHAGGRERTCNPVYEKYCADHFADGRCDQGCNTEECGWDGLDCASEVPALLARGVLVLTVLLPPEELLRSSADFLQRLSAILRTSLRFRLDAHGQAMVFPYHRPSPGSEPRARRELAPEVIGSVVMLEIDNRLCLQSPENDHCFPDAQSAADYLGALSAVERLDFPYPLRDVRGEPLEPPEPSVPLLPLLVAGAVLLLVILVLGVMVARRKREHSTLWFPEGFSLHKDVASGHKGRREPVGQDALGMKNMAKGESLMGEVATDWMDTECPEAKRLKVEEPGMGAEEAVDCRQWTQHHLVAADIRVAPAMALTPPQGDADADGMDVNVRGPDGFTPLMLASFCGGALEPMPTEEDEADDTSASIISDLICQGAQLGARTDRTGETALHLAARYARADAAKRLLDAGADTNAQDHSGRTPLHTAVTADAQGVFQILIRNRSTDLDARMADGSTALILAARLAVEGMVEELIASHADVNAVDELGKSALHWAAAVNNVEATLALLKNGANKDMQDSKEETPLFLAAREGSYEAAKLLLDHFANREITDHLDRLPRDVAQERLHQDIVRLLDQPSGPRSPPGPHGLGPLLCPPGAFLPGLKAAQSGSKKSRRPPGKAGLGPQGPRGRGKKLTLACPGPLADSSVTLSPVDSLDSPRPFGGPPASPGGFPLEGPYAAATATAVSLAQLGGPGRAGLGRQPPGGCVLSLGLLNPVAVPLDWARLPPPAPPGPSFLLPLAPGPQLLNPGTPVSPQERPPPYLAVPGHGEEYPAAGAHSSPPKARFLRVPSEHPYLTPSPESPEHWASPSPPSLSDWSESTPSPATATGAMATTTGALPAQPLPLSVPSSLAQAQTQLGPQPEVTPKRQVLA
Sequence of Pro-neuregulin-1, membrane-bound isoform (Homo sapiens) (Q02297 whole entry, looked up, the tested form may be a part, canonical isoform): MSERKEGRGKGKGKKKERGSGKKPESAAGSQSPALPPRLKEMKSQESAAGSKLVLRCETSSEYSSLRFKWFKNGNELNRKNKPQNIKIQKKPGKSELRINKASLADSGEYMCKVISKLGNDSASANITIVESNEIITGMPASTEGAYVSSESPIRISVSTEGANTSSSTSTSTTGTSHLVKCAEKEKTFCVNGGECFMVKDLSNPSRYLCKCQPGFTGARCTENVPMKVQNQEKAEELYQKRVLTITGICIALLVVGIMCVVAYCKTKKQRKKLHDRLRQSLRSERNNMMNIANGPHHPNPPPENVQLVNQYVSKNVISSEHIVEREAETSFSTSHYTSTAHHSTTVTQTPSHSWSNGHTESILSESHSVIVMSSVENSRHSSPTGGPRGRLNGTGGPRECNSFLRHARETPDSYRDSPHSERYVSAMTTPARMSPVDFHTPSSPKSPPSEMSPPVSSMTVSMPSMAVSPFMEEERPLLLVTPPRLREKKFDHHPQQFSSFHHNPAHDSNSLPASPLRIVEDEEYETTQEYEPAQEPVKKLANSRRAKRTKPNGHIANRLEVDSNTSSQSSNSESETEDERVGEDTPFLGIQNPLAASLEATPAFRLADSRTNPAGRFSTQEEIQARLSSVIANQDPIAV
Sequence of Torsin-1A-interacting protein 2 (Homo sapiens) (Q8NFQ8 whole entry, looked up): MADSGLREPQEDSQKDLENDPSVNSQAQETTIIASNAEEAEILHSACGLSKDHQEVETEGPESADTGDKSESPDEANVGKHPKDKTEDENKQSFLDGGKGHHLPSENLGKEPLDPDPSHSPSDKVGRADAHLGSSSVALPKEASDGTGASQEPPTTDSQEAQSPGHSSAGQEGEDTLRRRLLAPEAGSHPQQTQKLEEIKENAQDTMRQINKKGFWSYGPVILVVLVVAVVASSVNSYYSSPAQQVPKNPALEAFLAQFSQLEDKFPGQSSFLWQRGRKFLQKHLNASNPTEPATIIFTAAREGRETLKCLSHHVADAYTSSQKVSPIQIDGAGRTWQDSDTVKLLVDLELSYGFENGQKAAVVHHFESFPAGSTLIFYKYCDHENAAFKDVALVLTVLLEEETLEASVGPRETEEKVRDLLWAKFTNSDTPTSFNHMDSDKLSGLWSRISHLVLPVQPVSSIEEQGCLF

On to `CC(C)C[C@@H]1NC(=O)[C@H]2C[C@@H](C(=O)NCCCC[N+](C)(C)C)[C@@H](c3cccc(OCCO)c3)N2C1=O`, for which the composite z-score in assay [1] was -0.746; in assay [2], 1.9; in [3], -0.138; in assay [4], 0.253; in [5], -0.942; in assay [6], 1.95. Moreover, the composite z-score is 1.43 in assay [7]; -0.233 in assay [9]; -0.717 in assay [10]; 0.617 in assay [11]; 3.37 in [15]; -0.348 in [17]. In addition, the composite z-score in assay [18] stood at 1.21; in assay [19], 1.03; in assay [20], 0.009. Besides, the z-score in [8] is 0.683 (inactive); in [12], -0.276 (inactive); in [13], -0.262 (inactive); in assay [14] it was -2.33 (inactive); in assay [16], 0.395 (inactive).

On to `C=CCC(OC(C)=O)[C@@H]1[C@@H](N(Cc2ccc(-c3ccccc3)cc2)C(=O)c2ccc(-c3ccccc3)cc2)c2cc(OCCCO)ccc2N1C(=O)c1ccc(-c2ccccc2)cc1` (stereo not given in full), for which the composite z-score in [1] is 0.54; in assay [2], 0.054; in assay [3], 0.032; in [4] it was -0.0598; in [5], -0.0106; in assay [6], -0.333. Besides, the composite z-score was -0.864 in assay [7]; 0.214 in [9]; -0.146 in [10]; -0.655 in [11]; 0.399 in [15]; 0.0525 in assay [17]. Further, the values for the composite z-score in assay [18], in assay [19] and in [20] were -0.846, -0.83 and -0.0981, respectively. Also, the z-score in [8] was -0.0089 (inactive); in [12], -0.611 (inactive); in assay [13], -0.811 (inactive); in assay [14] it was 0.131 (inactive); in assay [16] it was 1.99 (inactive).

For `C=CC[C@]1(C(=O)N(C)C)N=C(c2ccc(OCCCO)cc2)O[C@H]1c1ccccc1CN=[N+]=[N-]`, the composite z-score in [1] came out at 0.876; in assay [2] it was 1.42; in assay [3], 0.0188; in [4] it was 0.548; in [5] it was 1.38; in assay [6], 1.66. Moreover, the composite z-score in assay [7] came to 1.15; in assay [9], 1.43; in [10], 0.184; in assay [11] it was 1.09; in [15] it was 3.01; in assay [17], 0.186. Besides, the composite z-score in assay [18] came to 0.0301; in [19] it was 0.893; in assay [20], 0.188. For the same compound, the z-score in [8] is -2.15 (inactive); in assay [12] it was -1.01 (inactive); in [13] it was -1.1 (inactive); in assay [14], -1.52 (inactive); in [16] it was 1.39 (inactive).

For the compound `CC(C)(C)OC(=O)CC[C@]1(C(=O)NCc2ccccc2)COC(c2ccc(OCCCO)cc2)=N1`, the composite z-score in [1] is 0.508; in assay [2], 1.3; in [3] it was -0.0675; in [4], 0.0174; in assay [5], 0.431; in assay [6] it was 1.79. The composite z-score in [7] is 1.1; in assay [9] it was 0.613; in [10], -0.0047; in assay [11] it was 0.712; in assay [15], 3.14; in assay [17] it was 0.0325. Besides, the composite z-score was -0.148 in [18], -0.0559 in assay [19] and -0.058 in assay [20]. In addition, the z-score in [8] was -2.97 (inactive); in assay [12], -1.08 (inactive); in assay [13] it was -0.413 (inactive); in assay [14], -1.64 (inactive); in assay [16], 1.93 (inactive).

Regarding `Cc1ccc(S[C@]2(C(=O)NC3CC3)CC(=O)N(Cc3ccccc3C(F)(F)F)[C@@H]2c2ccc(CO)cc2I)cc1`, the composite z-score was 1.38 in [1]; 0.15 in [2]; -0.0139 in [3]; 0.152 in assay [4]; -1.13 in assay [5]; 0.37 in [6]. Further, the composite z-score is 1.2 in assay [7]; 0.0584 in assay [9]; 0.219 in [10]; 0.279 in assay [11]; 1.1 in [15]; 0.244 in assay [17]. Moreover, the composite z-score in assay [18] is -0.536; in [19] it was -0.654; in assay [20] it was -0.0899. Moreover, the z-score in assay [8] was -0.967 (inactive); in assay [12], -1.31 (inactive); in assay [13], -4.68 (inactive); in [14] it was 2.34 (inactive); in assay [16] it was -0.195 (inactive).
